For 94 molecules, survival results are on record in PubChem BioAssay AID463173 (ICCB-Longwood Screening Facility, Harvard Medical School, 2010).

About 4,300 (8.3%) of roughly 52,000 compounds were called active. The full list was thinned out, with actives kept by preference. Unmarked numbers belong to inactive results. Cut-off read from the data, not from the text of the source: active = survival mostly below about 52% (no sharp cut-off); inactive = mostly above about 56%.

For the experiment, the system named is DeltatarO mutant. The experiment in a line: growth inhibition of S. aureus wild type versus tarO mutant, primary screen, teichoic acid synthesis inhibitors, RN4220, OD600 (AID 463173). The settings on record: OD600, 18 h, hits give low values, screened at 18.75 µg/mL (by protocol).
For `C(#Cc1ccccc1)CN1CCCCC1`, the survival was 107%.
Next, `CCOc1ccccc1Nc1sc(C(=O)c2ccc(Cl)cc2)c(N)c1C#N`: 94%.
Next, `CCOC(=O)c1cccc(Nc2cc(C)nc(C)n2)c1`: 65%; `COc1ccc(-c2nnc(SCC(=O)Nc3ccc(C)c(Cl)c3)nc2-c2ccc(OC)c(OC)c2)cc1OC`: 135%; `Cc1cc(C)cc(NC(c2nnc(-c3cccc(F)c3)o2)c2ccc(F)cc2Cl)c1` (centres undefined): 48%.
The result for `COc1ccc(NC(=O)Cn2c(=O)n(-c3ccc(OC)cc3)c(=O)c3ccc(C(=O)NCc4ccc(C)cc4)cc32)cc1` reads 77%.
In the case of `CCN=C1S/C(=C\c2cn(CC(=O)NCCOC)c3ccccc23)C(=O)N1CC`, the survival is 95%.
The result for `COc1ccc(CNc2ncnc3c2c(-c2ccccc2)cn3-c2cccc(C)c2)cc1` reads 67%.
Turning to `C=CCn1c(SC(C)C)nc2sc3c(c2c1=O)CCCC3`, the survival was 71%.
The result for `CC(=O)NCC(c1ccc2c(c1)OCO2)N1CCN(c2ccccc2)CC1` (centres undefined) reads 80%.
As to `CCCOc1ccc(CNC(=O)C(CC)n2nc(C)c3sc4ccccc4c3c2=O)cc1` (centres undefined), the survival is 69%.
Next, `O=C(CSc1nccn1Cc1ccccc1)Nc1ccc2c(c1)OCCO2`: 71%; `Cn1cc(S(=O)(=O)N2CCCCCC2)cc1C(=O)N1CCN(c2ccc(F)cc2)CC1`: 75%; `CCOC(=O)c1cnc2ccc(OCC)cc2c1NCCN(C)C`: 95%.
In the case of `Cc1ccc(Nc2nc3ccccc3nc2-n2nc(C)cc2C)c(Cl)c1`, the survival is 70%.
The result for `COc1ccccc1Nc1c2c(nc3ccc(NC(=O)c4ccccc4F)cc13)CCCC2` reads 82%; that for `O=C(NC12CC3CC(CC(C3)C1)C2)c1ccco1`, 72%.
Next, `COc1ccc(CCNS(=O)(=O)c2ccc(F)c(C(=O)Nc3ccc(Cl)cc3)c2)cc1OC`: 104%; `CNC(=O)CSc1ncnc2sc3c(c12)CCCC3`: 80%.
Take `Cc1ccsc1CN(Cc1ccco1)C(=O)c1ccc(Cl)cc1`: the survival is 34% (active).
Next, `Cc1cccc(Nc2nnc(-c3ccc(C)c(S(=O)(=O)NCC4CCCO4)c3)c3ccccc23)c1` (centres undefined): 82%; `COc1ccc(-c2ccc(NS(=O)(=O)c3ccc(F)c(C(F)(F)F)c3)cc2)nn1`: 117%.
The result for `Cc1ccc2cccc(NC(=O)c3ccc(OC(C)C)cc3)c2n1` reads 95%; that for `CN=CC1=C(O)C(C(=O)OC)C(C)(C)CC1=O` (centres undefined), 74%.
In the case of `CC(C)C[C@H](N)c1nnc(SCc2ccc(Cl)cc2Cl)o1`, the survival is 38% (active).
Turning to `Cn1c(=O)n(C)c2cc(N3CCOCC3)c(NS(=O)(=O)c3ccc(F)cc3)cc21`, the survival was 126%.
Next, `Cc1ccc(-n2c(=O)c3c(C)c(C(=O)N(C)C)sc3n(Cc3ccccc3C)c2=O)cc1C`: 98%; `Cc1ccc(NC(=O)C2CCN(c3ncccn3)CC2)cc1F`: 53% (active); `COc1ccc(Cl)cc1NC(=O)CSc1nc(-c2ccco2)cc(C(F)(F)F)n1`: 31% (active).
With `O=C(NCCc1ccccc1Cl)c1ccc2c(c1)nc1n2CCCCC1`, the survival is 80%.
Regarding `Cc1oc2ncn(C)c(=O)c2c1C(=O)N1CCN(c2ccc(Cl)cc2)CC1`, the survival was 61%.
Consider `Cc1nn(C)c2c1c(-c1ccccc1)cc(=O)n2Cc1ccccc1Cl`, for which the survival was 88%.
With `Cc1ccc(C(Nc2ccccn2)c2ccc3cccnc3c2O)cc1` (centres undefined), the survival is 1% (active).
Next, `COc1ccc(Cl)cc1NC(=O)c1c(NCc2ccc(C)o2)sc2c1CCCC2`: 74%.
Next, `COc1ccc(OC(=O)c2ccc3snnc3c2)cc1`: 86%.
For `CCOc1ccccc1NC(=O)Cn1c(=O)n(CC(=O)NCc2ccccc2Cl)c(=O)c2sccc21`, the survival is 154%.
The result for `CC(C)Cn1c(/C=C/c2ccc(F)cc2)nc2ccccc21` reads -4% (active); that for `Cc1ccc(-n2ncc3c(N4CCN(C)CC4)ncnc32)cc1C`, 89%.
With `COc1ccc(NCc2nnc3n2CCCCC3)c(OC)c1`, the survival is 100%.
Next, `CCOC(=O)c1ccccc1NC(=O)CN1CCCN(Cc2cccc(Cl)c2)S1(=O)=O`: 101%.
As for `Cc1ccc(CNC(=O)c2ccc3c(c2)c(C)c(C)n3Cc2ccc(Cl)cc2)o1`, the survival was 75%.
For `CCOC(=O)C(C)Nc1ncnc2onc(C)c12` (centres undefined), the survival was 53%.
Next, `CCOC(=O)c1c(C)oc2ncnc(NCCCN3CCN(c4cc(C)ccc4C)CC3)c12`: 101%.
The result for `CC(C)N(Cc1ccccc1)C(=O)CCS(=O)(=O)c1cc2c(cc1Cl)NC(=O)CO2` reads 103%; that for `CCN1CCOC(=O)C1CC(=O)Nc1cc(C)cc(C)c1` (centres undefined), 142%.
Next, `CS(=O)(=O)c1ncc(N(Cc2ccccc2)Cc2ccco2)c(C(=O)Nc2cccc(C(F)(F)F)c2)n1`: 52%; `COc1cc(C(=O)NCc2nnnn2-c2ccc(C)c(C)c2)cc(OC)c1OC`: 98%; `O=C(Nc1cccc(Cl)c1N1CCOCC1)c1ccco1`: 90%.
In the case of `CN(C)CCCNc1cn[nH]c(=O)c1Cl`, the survival is 93%.
The result for `Clc1ccccc1-c1nnc(COc2ccccc2)o1` reads 50%; that for `CCc1ccc(NC(=O)Cn2c(=O)n(CCCC(=O)NCc3ccc4c(c3)OCO4)c(=O)c3ccccc32)cc1`, 93% (active); that for `CCc1ccc2oc(-c3cccc(NC(=O)C(C)(C)Oc4ccc(Br)cc4)c3)nc2c1`, 36% (active).
In the case of `CCOc1ccccc1NC(=O)C1CCCN(c2ncnc3onc(-c4ccc(F)cc4)c23)C1` (centres undefined), the survival was 85%.
In the case of `O=C(Nc1cccc(C(F)(F)F)c1)c1cccnc1NCCO`, the survival is 77%.
The result for `COc1ccc(-c2[nH]c3ccccc3c2SCCNC(=O)c2ccc(S(=O)(=O)N(C)C)cc2)cc1` reads 67%.
The result for `COc1cc(OC)cc(C(=O)N2CCC(c3ccncc3)CC2)c1` reads 89%; that for `Cc1ccc(Nc2c(-c3ccc(N4CCOCC4)cc3)nc3ncccn23)cc1`, 139%.
Next, `CCN(CC)S(=O)(=O)c1ccc(NC(=O)c2ccccc2)cc1`: 77%; `CCCSc1nnc2n(-c3cccc(C)c3)c(=O)c3c4c(sc3n12)CCCC4`: 5% (active); `O=C(CSc1ccccc1)N1CCc2c([nH]c3ccccc23)C1c1ccc(F)cc1` (centres undefined): 76%.
With `Cc1ccc(Nc2c3c(nc4nncn24)CCC3)cc1C`, the survival was 55%.
Regarding `CCOc1ccc(NC(=O)Cn2c(=O)n(Cc3ccc(C(=O)NCc4ccc(C)cc4)cc3)c(=O)c3ccccc32)cc1`, the survival is 75%.
Next, `COC(=O)c1ccc(NC(=O)CCc2c(C)nn(-c3ccc(N4CCOCC4)nn3)c2C)cc1`: 78%; `Cc1ccc2c(c1)N(C(=O)NCc1ccccc1)CCO2`: 79%; `O=C(CCS(=O)(=O)c1nc(-c2cccs2)cc(C(F)(F)F)n1)Nc1cc(Br)ccc1O`: 15% (active).
For the molecule `Cc1nn(-c2ccccc2)c2sc(C(=O)Nc3cccc(O)c3)cc12`, the survival is 5% (active).
As for `CCn1cc(C(=O)NC(C)c2ccccc2)c(=O)c2cc(S(=O)(=O)N3CCc4ccccc4C3)ccc21` (centres undefined), the survival is 80%.
Next, `Cc1ccc(-c2cc(NC(=O)COc3c(C)cc(C)cc3C)on2)cc1`: 67%.
Take `COC(=O)c1ccccc1NC(=O)c1oc2ccc3c(c2c1C)C(=O)CC(C)(C)O3`: the survival was 80%.
Next, `Cc1ccc(C)c(NC(=O)CSc2nc3c([nH]c4ccccc43)c(=O)n2-c2ccc(F)cc2)c1`: 32% (active); `C=Cc1ccc(CN2C(=O)N(c3ccc(CC)cc3)S(=O)(=O)c3ccccc32)cc1`: 6% (active).
`O=[N+]([O-])c1cc(-c2nc(-c3ccccc3)no2)ccc1NC1CCCCC1`: the survival was 75%.
Regarding `COc1cccc(NC(=O)c2cc3c(-c4ccc(Cl)cc4)nn(C)c3s2)c1`, the survival was 84%.
Next, `CCOc1ccccc1N(CC)C(=O)Cn1ncc2c1-c1ccccc1OC2`: 62%; `COCc1nc2ccccc2n1CCOc1cccc(C)c1`: 39% (active).
`COCCNC(=O)CCn1c(=O)[nH]c2cc(OC)c(OC)cc2c1=O`: the survival is 90%.
The result for `CCN1CCN(C(=O)c2cnn(-c3cccc(Cl)c3)c2C2CCN(C(=O)OC(C)(C)C)CC2)CC1` reads 74%; that for `CCn1cc(S(=O)(=O)c2cccc(C)c2)c(=O)c2cc(F)c(N3CCCCC3C)cc21` (centres undefined), 83%; that for `Cc1ccc2c(c1)NC(=O)C(CC(=O)Nc1ccccc1Cl)O2` (centres undefined), 77%.
Turning to `O=C(Cn1c(SCC(=O)N2CCc3ccccc32)nc2ccccc21)NC1CC1`, the survival is 77%.
The result for `CSc1ncc(C(=O)Nc2ccc(F)cc2F)c(-c2ccccc2)n1` reads 71%; that for `O=C(COc1ccccc1)N(Cc1cccnc1)c1nc2c(F)cc(F)cc2s1`, 84%.
As for `COc1ccc(N2CCN(c3ncnc4c3nc3n4CCCCC3)CC2)cc1`, the survival was 100%.
Next, `CC(C)CCN(Cc1ccco1)C(=O)c1cc2c(Cl)nc3ccccc3c2s1`: 68%.
The result for `CCOc1cc(NC(=S)NCCCN2CCOCC2)c(OCC)cc1NC(=O)C1CC1` reads 94%.
The result for `Cc1cccc(Nc2nc3nonc3nc2N/N=C\c2cccs2)c1C` reads 69%; that for `CC(C)(C)c1ccc(S(=O)(=O)Nc2ccc(O)c(Sc3nc4ccccc4s3)c2)cc1`, -4% (active).
For the molecule `Cc1cccc(CNC(=O)CCCn2c(=O)c3cccn3c3ccc(F)cc32)c1`, the survival was 79%.
Turning to `C=CCn1c(Br)nc2c1c(=O)n(C)c(=O)n2C`, the survival was 73%.
Next, `Cc1ccc(-n2nc(C)c3c(C(=O)Nc4ccccc4C(F)(F)F)cc(C)nc32)cc1`: 95%; `COc1cccc(N2CCN(C(=O)c3cc4c(s3)-c3ccccc3OC4)CC2)c1`: 98%.
The result for `Cc1ccc(C)c(N2CCN(C(=O)Cn3cnc4sc(C)c(S(=O)(=O)N5CCN(c6ncccn6)CC5)c4c3=O)CC2)c1` reads 67%.
For `O=C(c1ccc2c(c1)N(Cc1ccc(F)cc1)C(=O)c1ccccc1S2(=O)=O)N1CCC(Cc2ccccc2)CC1`, the survival was 72%.
The result for `CCOc1ccc(CCNC(=O)CN2C(=O)c3cccnc3Oc3ccc(C)cc32)cc1OCC` reads 67%.
